Results as given in PubChem BioAssay AID504700 (The Scripps Research Institute Molecular Screening Center, 2011).
Hit rate of the full screen: of about 340,000 compounds, about 270 (0.079%) were called active. This is one part of a sample in which actives are shown more often than they occur.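 The calls were made as follows: active = activation above a cutoff set at the mean over all compounds plus 3 SD (cut at about 18% in these data); inactive = the rest.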

Biological target: cAMP-dependent protein kinase catalytic subunit beta (Homo sapiens) + cAMP-dependent protein kinase type II-beta regulatory subunit (Homo sapiens) (UniProt P22694+P31323)
Assay: activators of PKA-R2B holoenzyme, primary screen, biochemical, fluorescence polarization, Cy5-IP20, human (AID 504700);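 also: higher means more holoenzyme dissociation and a rise in polarization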
Details: PKA-R2B holoenzyme dissociation, at 11.4 µM, hits give high values, 0% DMSO only, 100% 113 µM cGMP, R2B truncated from residue 108, S112A mutant

Sequence of cAMP-dependent protein kinase catalytic subunit beta (Homo sapiens) + cAMP-dependent protein kinase type II-beta regulatory subunit (Homo sapiens) (P31323 whole entry, looked up, other chains not shown): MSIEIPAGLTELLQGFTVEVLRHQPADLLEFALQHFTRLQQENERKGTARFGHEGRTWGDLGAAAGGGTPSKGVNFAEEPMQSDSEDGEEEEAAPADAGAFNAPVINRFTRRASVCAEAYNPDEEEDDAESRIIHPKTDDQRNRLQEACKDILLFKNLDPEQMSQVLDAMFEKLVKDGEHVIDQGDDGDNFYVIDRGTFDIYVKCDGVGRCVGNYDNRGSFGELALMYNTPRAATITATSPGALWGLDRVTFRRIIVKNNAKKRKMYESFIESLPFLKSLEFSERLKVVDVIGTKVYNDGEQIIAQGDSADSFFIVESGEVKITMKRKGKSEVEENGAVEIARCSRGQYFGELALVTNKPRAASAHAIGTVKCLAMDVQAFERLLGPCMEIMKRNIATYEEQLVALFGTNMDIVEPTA

activation, inactive:
COc1cc2nnn(-c3ccncc3)c2cc1OC 5.36%, COc1ccc(NC2CCCN(C(=O)c3ccccc3-c3ncc[nH]3)C2)cc1 (stereo unspecified) -6.86%, CCC1NC(=O)c2cccnc2-n2c1nc1ccc(C)cc1c2=O (stereo unspecified) 2.84%, CC1=C(C(=O)N(C)C)CC(CC(=O)NCCN2CCOCC2)C(=O)N1Cc1ccccc1 (stereo unspecified) 10.5%, C[C@@H]1CN([C@H](C)CO)C(=O)CCCn2nncc2CO[C@@H]1CN(C)C(=O)OCc1ccccc1 -4.31%, CNC(=O)C1CN(C(=O)c2cccc(S(=O)(=O)N3CCc4ccccc43)c2)c2ccccc2O1 (stereo unspecified) 1.53%, CC1(C)CC(=O)C=C(c2ccccc2CO)C1=O -3.08%, CSc1ncnc2c1ncn2CCCNCC(C)c1ccccc1 (stereo unspecified) -3.46%, CCCCCCNC(=O)O[C@H]1CN(C(=O)OC(C)C)N(C(=O)OC(C)C)[C@@H]2CN(S(=O)(=O)c3ccc(C)cc3)C[C@]12O -13.6%, COc1ccc(S(=O)(=O)N2CCCCC2)cc1C(=O)NC1CCS(=O)(=O)C1 (stereo unspecified) -9.4%, O=C(NCCN1CCOCC1)c1ccc2c(c1)N(Cc1cccc(Cl)c1)C(=O)c1ccccc1S2(=O)=O -0.88%, C[C@@H]1CN([C@H](C)CO)C(=O)c2cc(-c3ccc(F)cc3)cnc2O[C@H]1CN(C)C(=O)c1ccc(F)cc1 -10.7%, CCOc1ccc(S(=O)(=O)NCCC(=O)NNC(=O)c2ccc(F)cc2)cc1 -0.05%, COc1cc(NC(=O)C2=C(C)OCCS2)c(Cl)cc1C(=O)NCCCN1CCCC(C)C1 (stereo unspecified) -6.54%, CC1(C)CC(=O)C=C(c2ccc(COC(=O)c3cc(F)cc(F)c3)cc2)C1=O 4.64%, COc1cccc(Nc2nnc(SCC(=O)N3CC(=O)Nc4ccccc43)s2)c1 -4.91%, O=C(COC(=O)CCc1c[nH]c2ccccc12)Nc1cccc(Cl)c1 1.73%, O=C(OCc1cn([C@@H]2C[C@H](c3ccc(Cl)cc3)N(Cc3cccs3)C[C@H]2O)nn1)c1ccccc1 -14.6%, CCCc1c(C)nc2scc(-c3ccc(Cl)cc3)n2c1=O -2.72%, C[C@@H]1Cn2cnc(C(=O)Nc3ccc(CNC(=O)OC(C)(C)C)cc3)c2C(=O)N1 -0.19%, CCCCN1C(=O)C(CC(=O)NC(c2ccccc2)c2ccccc2)CC(C(=O)N2CCOCC2)=C1C (stereo unspecified) -5.21%, CC(C)CCOc1ccc(C(=O)Nc2cc(S(=O)(=O)N3CCOCC3)ccc2N2CCOCC2)cc1 -1.72%, Cc1cc(/C=C2/SC(=O)N(CC(=O)N3CCCC3)C2=O)c(C)n1C 2.6%, O=C(O)C1CCCN1c1nc(Cl)ccc1[N+](=O)[O-] (stereo unspecified) 5.76%, Cc1cccc(C(=O)NC2CCN(CC(=O)Nc3cccc(Cl)c3)CC2)c1 -3.65%, CC(=O)NC(Cc1ccc(F)c(F)c1)C(=O)NC1CCN(C(=O)c2ccc(C)cc2)CC1 (stereo unspecified) -1.79%, Cc1ccccc1-c1ccc2c(c1)O[C@@H](CN(C)Cc1ccc(C(=O)O)cc1)[C@@H](C)CN([C@H](C)CO)S2(=O)=O 1.68%, CC1(C2CC2)NC(=O)N(CC(=O)N2CCN(c3ccccc3F)CC2)C1=O (stereo unspecified) 1.69%, Cc1ccc(-c2ccc(C3=CC(=O)CC(C)(C)C3=O)cc2)cc1 9.99%, CC(C)[C@H](NC(=O)c1ccccc1F)C(=O)Nc1cccc(S(=O)(=O)N2CCOCC2)c1 4.82%, Cc1cn([C@H]2C[C@H](O)[C@@H](CNC(=O)[C@H](N)Cc3cccnc3)O2)c(=O)[nH]c1=O 3.26%, C[C@@H]1CN([C@@H](C)CO)S(=O)(=O)c2ccc(C#Cc3cccc(F)c3)cc2O[C@H]1CN(C)S(=O)(=O)c1cn(C)cn1 7.01%, O=C(COC(=O)c1ccc(S(=O)(=O)N2CCCCCC2)cc1)Nc1ccccc1C(F)(F)F -16.8%, Cn1c(=O)cc(OCCCC(=O)N2CCN(Cc3ccc4c(c3)OCO4)CC2)c2ccccc21 -7.18%, COc1cc(C(=O)N2CCOC23CCN(Cc2ccccc2)CC3)cc(OC)c1OC 5.01%, O=C(Nc1cc(F)ccc1F)c1ccc2c(=O)n3c(nc2c1)CCC3 0.72%, CSC1=NN(c2ccccc2)CN(c2ccccc2)N1C 9.82%, CC1=C(C(=O)N2CCOCC2)CC(CC(=O)NCC2CCCCC2)C(=O)N1Cc1ccc(F)cc1 (stereo unspecified) -0.55%, CCCCN(C(C)=O)c1ccc2c(c1)C1CC2CCN1Cc1ccccc1 (stereo unspecified) 2.7%, O=Nc1c(O)cc(O)c2ccccc12 -0.7%, COc1ccc(C(CNC(=O)c2ccc(OCc3cscn3)cc2)N2CCCC2)cc1 (stereo unspecified) 3.82%, C=CCOc1cccc(C2C(C(=O)c3ccc(C)o3)=C(O)C(=O)N2CCN2CCOCC2)c1 (stereo unspecified) 2.21%, C[C@H]1CN([C@@H](C)CO)C(=O)c2cc(C3=CCCCC3)cnc2O[C@@H]1CN(C)C(=O)Cc1ccccc1 4.23%, O=C(CCc1ccc(O)cc1)NN=Cc1cc(Br)ccc1O -5.67%, COc1ccc(C(=O)OCC(=O)Nc2cc(C)on2)cc1F 1.88%, CCN(CC(=O)Nc1ccc(NC(C)=O)cc1)C(=O)C1CC(=O)N(c2ccc3c(c2)OCCO3)C1 (stereo unspecified) 1.33%, Nc1nnn(CC(=O)N/N=C/c2ccc(O)cc2)n1 -7.14%, NC(=O)C1CCN(C(=O)c2ccc(C(F)(F)F)cc2)CC1 -0.72%, CC(=O)c1ccc(OCC(=O)N(C)C2CCS(=O)(=O)C2)cc1 (stereo unspecified) -5.08%, C[C@@H]1CN([C@@H](C)CO)C(=O)CCCn2nncc2CO[C@@H]1CN(C)S(=O)(=O)c1ccc(-c2ccccc2)cc1 8.61%

activation, active:
COc1cccc(Nc2nnc(SCC(=O)N3CC(C)OC(C)C3)s2)c1 (stereo unspecified) 19.7%
